PubChem BioAssay (NCI)
This is part of a sample that, as a whole, favours compounds with a hit. Of some 83,000 tested, about 20% had one in any assay.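 Growth was measured after 48 h exposure to one concentration of compound in 96-well plates. Values under 10 count as active.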 Active and inactive are the calls of the source.

The compounds below were run on MDA-MB-468 breast (assay: NCI-60 one-dose screen, 48 h (100 = growth as untreated, 0 = no growth, -100 = all killed)). Details: 10 µM unless noted.
For COc1cc(/C=C2\CCC/C(=C\c3cc(CN4CCOCC4)c(O)c(OC)c3)C2=O)cc(CN2CCOCC2)c1O, the growth was 31.5% (inactive). With C=C1C(=O)O[C@@H]2C[C@@H](C)[C@H](OC)CC(=O)[C@](C)(OC(C)=O)C[C@H](OC(=O)/C(C)=C\C)[C@@H]12 the growth was 54.5% (inactive). For CCCCC1=C(Br)C(=O)c2nc(C)ccc2C1=O, the growth was 92.6% (inactive). With COc1ccc(CNC(=O)C(=O)[C@H](Cc2ccccc2)NC(=O)c2[nH]c3ccccc3c(=O)c2C)cc1 the growth was 98.4% (inactive).
